SMILES strings stand for the structures.

This note sets out measurements from the supplement of paper PMC7156485.
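Further: TDF is a line of transformed human dermal fibroblasts of mesenchymal origin.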

The first experiment concerns TDF. Description: H1.0 immunofluorescence intensity relative to DMSO (% of DMSO); higher = stronger H1.0 induction, active = 120 or more. Particulars: concentration: 10 µM; 24 h. The procedure, abridged: (§1)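 Using 384-well plates with 800 cells per well in RPMI plus 10% FBS, HCC1569 and TDF cells were exposed to compounds at 10 µM, in triplicate, for 24 h at 37 °C. Imaging of six fields per well at ×10 followed H1.0 and DAPI staining. The reported quantity, H1.0 nuclear intensity or cell number, is a median of replicates given as percent of the plate control, and HCC1569 values were smoothed for positional effects.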
With `COCc1c(C(C)C)nc(C(C)C)c(C=CC(O)CC(O)CC(=O)O)c1-c1ccc(F)cc1` (stereo unspecified) [Cerivastatin], the H1.0 immunofluorescence intensity is 166 (active).
For `Cl.NC(N)=NC(=O)c1nc(Cl)c(N)nc1N` [Amiloride hydrochloride], the H1.0 immunofluorescence intensity was 97.6 (inactive).
Consider `C=C1C(=CC=C2CCCC3(C)C2CCC3C(C)C=CC(O)C2CC2)CC(O)CC1O` (stereo unspecified) [Calcipotriene], for which the H1.0 immunofluorescence intensity was 91.9 (inactive).
For `CC(=O)Oc1ccccc1C(=O)O` [Acetylsalicylic Acid], the H1.0 immunofluorescence intensity was 96.1 (inactive).
With `O=C(c1ccc2c(c1)OCCO2)N1CCCCC1`, the H1.0 immunofluorescence intensity is 96.7 (inactive).
On to `COc1cc(C(=O)OCCC[NH+]2CCC[NH+](CCCOC(=O)c3cc(OC)c(OC)c(OC)c3)CC2)cc(OC)c1OC.[Cl-].[Cl-]` [Dilazep hydrochloride], for which the H1.0 immunofluorescence intensity is 108 (inactive).
In the case of `NC1(C(=O)O)CCc2cc(C(=O)O)ccc21` (stereo unspecified), the H1.0 immunofluorescence intensity is 88.5 (inactive).
`CCN(CC)CCNC(=O)c1cc(S(C)(=O)=O)ccc1OC.Cl` [Tiapride hydrochloride]: the H1.0 immunofluorescence intensity was 96.7 (inactive).
Still for that read-out and setting: in the case of `O=C(Nc1ccc(S(=O)(=O)Nc2nccs2)cc1)C(c1ccccc1)c1ccccc1` it was 86 (inactive); in that of `CCCCCC(O)C=CC1C(O)CC2OC(=CCCCC(=O)[O-])CC21.[Na+]` (stereo unspecified) [Prostaglandin I2 Na], 94.1 (inactive).
On to `CC(C[N+](C)(C)C)OC(N)=O.[Cl-]` (stereo unspecified) [Bethanechol chloride], for which the H1.0 immunofluorescence intensity is 92.6 (inactive).
`CC(N)(Cc1ccc(O)cc1)C(=O)O` [L-alpha-Methyl-p-tyrosine]: the H1.0 immunofluorescence intensity is 92.6 (inactive).
Regarding `CC(NCCc1ccc(O)cc1)C(O)c1ccc(O)cc1.Cl` (stereo unspecified) [Ritodrine hydrochloride], the H1.0 immunofluorescence intensity is 101 (inactive).
`CCCCCCCC/C=C\CCCCCCCC(=O)NCC(=O)O` [[(9Z)-9-octadecenoylamino]acetic acid]: the H1.0 immunofluorescence intensity is 96.9 (inactive).
For the molecule `Cl.OC(CCN1CCCCC1)(c1ccccc1)C1CCCCC1` (stereo unspecified) [Trihexyphenidyl hydrochloride], the H1.0 immunofluorescence intensity was 94 (inactive).
Take `CCCCCC=CCC1OC1C=CC(O)CC=CCCCC(=O)O` (stereo unspecified) [Hepoxilin A3]: the H1.0 immunofluorescence intensity is 93.8 (inactive).
As to `Nc1ccn(C2OC(CO)C(O)C2(F)F)c(=O)n1` (stereo unspecified) [Gemcitabine], the H1.0 immunofluorescence intensity was 122 (active).
Same read-out and setting: to `CCCCCC#CCC(O)C=CC=CC=CC(O)CCCC(=O)O` (stereo unspecified) [14,15-Dehydroleukotriene B4] belongs 105 (inactive); to `CC12CCC3c4ccc(O)cc4CC(CCCCCCCCCS(=O)CCCC(F)(F)C(F)(F)F)C3C1CCC2O` (stereo unspecified) [Fulvestrant], 104 (inactive).
For `CC(=O)SCC(Cc1ccccc1)C(=O)NCC(=O)OCc1ccccc1` (stereo unspecified) [Racecadotril], the H1.0 immunofluorescence intensity was 91.5 (inactive).
Turning to `CC#CC1(O)CCC2C3CCC4=CC(=O)CCC4=C3C(c3ccc(N(C)C)cc3)CC21C` (stereo unspecified) [Mifepristone], the H1.0 immunofluorescence intensity is 96.8 (inactive).
As to `Oc1ccc(-c2c(-c3ccccc3)nn3c(C(F)(F)F)cc(C(F)(F)F)nc23)cc1`, the H1.0 immunofluorescence intensity was 154 (active).
Turning to `CC1=CC(=O)C2=C(C)CCC3C(C)C(=O)OC3C12` (stereo unspecified) [Leucomisine], the H1.0 immunofluorescence intensity is 96.5 (inactive).
Regarding `CC(C)CCN1c2nc(Nc3cc(F)c(O)c(F)c3)ncc2N(C)C(=O)C1C` (stereo unspecified), the H1.0 immunofluorescence intensity is 131 (active).
As to `Cl.N=C(N)c1ccccc1` [Benzamidine hydrochloride], the H1.0 immunofluorescence intensity was 94 (inactive).
In the case of `O=C(Nc1cccc(-c2ccccc2)c1)OC1CCCCC1` [cyclohexyl [1,1'-biphenyl]-3-ylcarbamate], the H1.0 immunofluorescence intensity was 93.4 (inactive).
For `CC(CCc1ccc(O)cc1)NCCc1ccc(O)c(O)c1.Cl` (stereo unspecified) [Dobutamine hydrochloride], the H1.0 immunofluorescence intensity is 85.4 (inactive).

For a further experiment, the system named is HCC1569. Description: H1.0 immunofluorescence intensity relative to DMSO (% of DMSO); higher = stronger H1.0 induction, active = 140 or more. Particulars: concentration: 10 µM; 24 h. The procedure, abridged: as §1
With `O=C(CCCc1ccc(-c2ccccc2F)cc1)Nc1ccc(O)cc1` [MK2a Inhibitor], the H1.0 immunofluorescence intensity was 129 (inactive).
For the molecule `CCN1CCN(C(=O)NC(C(=O)NC2C(=O)N3C(C(=O)O)=C(CSc4nnnn4C)CSC23)c2ccc(O)cc2)C(=O)C1=O` (stereo unspecified) [Cefoperazone acid], the H1.0 immunofluorescence intensity is 102 (inactive).
As to `O=C(Nc1ccccc1)c1cc([N+](=O)[O-])ccc1Cl`, the H1.0 immunofluorescence intensity was 97.9 (inactive).
Turning to `CCn1c(-c2nonc2N)nc2c(C#CC(C)(C)O)ncc(OCC3CCCNC3)c21` (stereo unspecified), the H1.0 immunofluorescence intensity was 120 (inactive).
As to `CCCCCOC(=O)Nc1nc(=O)n(C2OC(C)C(O)C2O)cc1F` (stereo unspecified) [Capecitabine], the H1.0 immunofluorescence intensity was 95.7 (inactive).
Turning to `CCCOC(=O)c1cc(O)c(O)c(O)c1` [N-Propyl gallate], the H1.0 immunofluorescence intensity was 107 (inactive).
Turning to `CN1C2CCC1CC(OC(c1ccccc1)c1ccccc1)C2.CS(=O)(=O)O` (stereo unspecified) [Benztropine mesylate], the H1.0 immunofluorescence intensity was 97.7 (inactive).
Same read-out and setting: to `O=C(NCCCCCCNC(=O)ON=C1CCCCC1)ON=C1CCCCC1` belongs 97.1 (inactive); to `COc1cc(C2CC(=O)c3c(O)cc(O)cc3O2)ccc1O` (stereo unspecified) [Homoeriodictyol], 88.7 (inactive); to `O=C1NC(=O)C(=Cc2cccc(C(F)(F)F)c2)S1` [PIM1/2 Kinase Inhibitor V], 108 (inactive).
Take `Clc1ccccc1C(c1ccccc1)(c1ccccc1)n1ccnc1` [Clotrimazole]: the H1.0 immunofluorescence intensity was 108 (inactive).
For `CN1C(CC(=O)c2ccccc2)CCCC1CC(O)c1ccccc1.Cl` (stereo not drawn) [alpha-Lobeline hydrochloride], the H1.0 immunofluorescence intensity is 103 (inactive).
On the same count and under the same terms, in the case of `COCc1c(C(C)C)nc(C(C)C)c(C=CC(O)CC(O)CC(=O)O)c1-c1ccc(F)cc1` (stereo unspecified) [Cerivastatin] it was 98.3 (inactive); in that of `Cl.NC(N)=NC(=O)c1nc(Cl)c(N)nc1N` [Amiloride hydrochloride], 96.9 (inactive).
For the molecule `C=C1C(=CC=C2CCCC3(C)C2CCC3C(C)C=CC(O)C2CC2)CC(O)CC1O` (stereo unspecified) [Calcipotriene], the H1.0 immunofluorescence intensity was 115 (inactive).
Regarding `CC(=O)Oc1ccccc1C(=O)O` [Acetylsalicylic Acid], the H1.0 immunofluorescence intensity is 102 (inactive).
Regarding `O=C(c1ccc2c(c1)OCCO2)N1CCCCC1`, the H1.0 immunofluorescence intensity is 107 (inactive).
Turning to `COc1cc(C(=O)OCCC[NH+]2CCC[NH+](CCCOC(=O)c3cc(OC)c(OC)c(OC)c3)CC2)cc(OC)c1OC.[Cl-].[Cl-]` [Dilazep hydrochloride], the H1.0 immunofluorescence intensity was 107 (inactive).
With `NC1(C(=O)O)CCc2cc(C(=O)O)ccc21` (stereo unspecified), the H1.0 immunofluorescence intensity is 84.5 (inactive).
Consider `CCN(CC)CCNC(=O)c1cc(S(C)(=O)=O)ccc1OC.Cl` [Tiapride hydrochloride], for which the H1.0 immunofluorescence intensity was 99.3 (inactive).
In the case of `O=C(Nc1ccc(S(=O)(=O)Nc2nccs2)cc1)C(c1ccccc1)c1ccccc1`, the H1.0 immunofluorescence intensity was 108 (inactive).
Regarding `CCCCCC(O)C=CC1C(O)CC2OC(=CCCCC(=O)[O-])CC21.[Na+]` (stereo unspecified) [Prostaglandin I2 Na], the H1.0 immunofluorescence intensity was 98.3 (inactive).
As for `CC(C[N+](C)(C)C)OC(N)=O.[Cl-]` (stereo unspecified) [Bethanechol chloride], the H1.0 immunofluorescence intensity is 99.3 (inactive).
As to `CC(N)(Cc1ccc(O)cc1)C(=O)O` [L-alpha-Methyl-p-tyrosine], the H1.0 immunofluorescence intensity is 90.6 (inactive).
As to `CC(NCCc1ccc(O)cc1)C(O)c1ccc(O)cc1.Cl` (stereo unspecified) [Ritodrine hydrochloride], the H1.0 immunofluorescence intensity was 91.5 (inactive).
As to `CCCCCCCC/C=C\CCCCCCCC(=O)NCC(=O)O` [[(9Z)-9-octadecenoylamino]acetic acid], the H1.0 immunofluorescence intensity was 100 (inactive).
Still for that read-out and setting: in the case of `Cl.OC(CCN1CCCCC1)(c1ccccc1)C1CCCCC1` (stereo unspecified) [Trihexyphenidyl hydrochloride] it was 75.4 (inactive); in that of `CCCCCC=CCC1OC1C=CC(O)CC=CCCCC(=O)O` (stereo unspecified) [Hepoxilin A3], 100 (inactive); in that of `Nc1ccn(C2OC(CO)C(O)C2(F)F)c(=O)n1` (stereo unspecified) [Gemcitabine], 96.6 (inactive).
In the case of `CCCCCC#CCC(O)C=CC=CC=CC(O)CCCC(=O)O` (stereo unspecified) [14,15-Dehydroleukotriene B4], the H1.0 immunofluorescence intensity is 101 (inactive).
As for `CC12CCC3c4ccc(O)cc4CC(CCCCCCCCCS(=O)CCCC(F)(F)C(F)(F)F)C3C1CCC2O` (stereo unspecified) [Fulvestrant], the H1.0 immunofluorescence intensity is 110 (inactive).
As to `CC(=O)SCC(Cc1ccccc1)C(=O)NCC(=O)OCc1ccccc1` (stereo unspecified) [Racecadotril], the H1.0 immunofluorescence intensity is 104 (inactive).
With `CC#CC1(O)CCC2C3CCC4=CC(=O)CCC4=C3C(c3ccc(N(C)C)cc3)CC21C` (stereo unspecified) [Mifepristone], the H1.0 immunofluorescence intensity is 102 (inactive).
`Oc1ccc(-c2c(-c3ccccc3)nn3c(C(F)(F)F)cc(C(F)(F)F)nc23)cc1`: the H1.0 immunofluorescence intensity is 143 (active).
Turning to `CC1=CC(=O)C2=C(C)CCC3C(C)C(=O)OC3C12` (stereo unspecified) [Leucomisine], the H1.0 immunofluorescence intensity was 95.6 (inactive).
On to `CC(C)CCN1c2nc(Nc3cc(F)c(O)c(F)c3)ncc2N(C)C(=O)C1C` (stereo unspecified), for which the H1.0 immunofluorescence intensity is 148 (active).
`Cl.N=C(N)c1ccccc1` [Benzamidine hydrochloride]: the H1.0 immunofluorescence intensity was 85.3 (inactive).
Turning to `O=C(Nc1cccc(-c2ccccc2)c1)OC1CCCCC1` [cyclohexyl [1,1'-biphenyl]-3-ylcarbamate], the H1.0 immunofluorescence intensity is 88.6 (inactive).
For the molecule `CC(CCc1ccc(O)cc1)NCCc1ccc(O)c(O)c1.Cl` (stereo unspecified) [Dobutamine hydrochloride], the H1.0 immunofluorescence intensity is 91 (inactive).
